Measured values from the supplement of paper PMC7156485.
A number with no mark means an inactive call.

system: TDF; assay: H1.0 immunofluorescence intensity relative to DMSO (% of DMSO); higher = stronger H1.0 induction, active = 120 or more; conditions: concentration: 10 µM; 24 h
Outline: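 H1.0 nuclear intensity or cell number is expressed as percent of the plate control, with the median of replicates taken. HCC1569 and TDF cells were treated with compounds at 10 µM for 24 h at 37 °C, in triplicate, then fixed and immunostained for H1.0 with DAPI as a nuclear stain. HCC1569 values were smoothed to correct for positional effects.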
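Also: TDF is a line of transformed human dermal fibroblasts of mesenchymal origin.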

| SMILES | H1.0 immunofluorescence intensity |
| --- | --- |
| CC(OC(=O)c1ccc(F)cc1F)C(=O)N(C)C1CCS(=O)(=O)C1 (stereo not given) [Cdk2/9 Inhibitor] | 110 |
| CCCCCCCCC=CCCCCCCCC(=O)OCC(O)COP(=O)(O)O (stereo not given) [Lysophosphatidic acid] | 96.9 |
| CC(N)=O [Acetamide] | 111 |
| COC1CC2CCC(C)C(O)(O2)C(=O)C(=O)N2CCCCC2C(=O)OC(C(C)CC2CCC(O)C(OC)C2)CC(=O)C(C)C=C(C)C(O)C(OC)C(=O)C(C)CC(C)C=CC=CC=C1C (stereo not given) [Rapamycin] | 86.7 |
| CC(C)(C)NCC(O)c1ccc(O)c(CO)c1 (stereo not given) [Salbutamol] | 95.9 |
| O[C@@H]1[C@@H](O)[C@H](OC/C=C/c2ccccc2)O[C@H](CO[C@@H]2OC[C@H](O)[C@H](O)[C@H]2O)[C@H]1O | 100 |
| Clc1ccc(Nc2nnc(Cc3ccncc3)c3ccccc23)cc1 [Vatalanib] | 97.2 |
| CC(=O)O.O=C(O)c1ccc2c3c1cccc3c(=O)n1c3ccccc3nc21 | 91.3 |
| NC(=O)Nc1sc(-c2ccc(F)cc2)cc1C(N)=O | 96.3 |
| C=C1CCC(O)CC1=CC=C1CCCC2(C)C1CCC2C(C)CCCC(C)(C)O (stereo not given) [Calcifediol] | 99.9 |
| CCC(=C(CC)c1ccc(O)cc1)c1ccc(O)cc1 [Diethylstilbestrol] | 99 |
| NC(=O)C(=O)[O-].[Na+] [Sodium Oxamate] | 94 |
| COc1ccc2c(c1)c(CC(=O)O)c(C)n2Cc1ccc(F)cc1 [1-(4-Fluorobenzyl)-5-methoxy-2-methylindole-3-acetic acid] | 95.4 |
| COc1ccc2cc(CCC(C)=O)ccc2c1 [Nabumetone] | 93.8 |
| CC1=NC(=NNc2ccc(S(=O)(=O)[O-])cc2S(=O)(=O)[O-])C(COP(=O)([O-])[O-])=C(C=O)C1=O.[Na+].[Na+].[Na+].[Na+] | 90.1 |
| Cc1cncc2cccc(S(=O)(=O)N3CCCN(C(=O)CN)CC3C)c12.Cl.Cl.O (stereo not given) [Rho Kinase Inhibitor IV] | 98.4 |
| CN(C)c1ccc(O)c2c1CC1CC3C(N(C)C)C(=O)C(C(N)=O)=C(O)C3(O)C(=O)C1=C2O.Cl (stereo not given) [Minocycline hydrochloride] | 99.7 |
| C=C1C(=CC=C2CCCC3(C)C2CCC3C(C)CCCC(C)(C)O)CC(O)CC1O (stereo not given) [Calcitriol] | 98.2 |
| COc1ccc2c(c1)CCC1C2CCC2(C)C(NCCCCCCN3C(=O)C=CC3=O)CCC12 (stereo not given) | 88.6 |
| COc1c(O)cc(O)c2c(=O)cc(-c3ccccc3)oc12 [Wogonin] | 91.2 |

| SMILES | H1.0 immunofluorescence intensity |
| --- | --- |
| CC(C)CC(NC(=O)C(O)C(N)Cc1ccccc1)C(=O)O.Cl (stereo not given) [Epibestatin hydrochloride] | 91.8 |
| NC(N)=S [Thiourea] | 92.6 |
| C=C1C(=O)OC2C1CCC(=C)C1CCC(=C)C12 (stereo not given) [Dehydrocostus lactone] | 110 |
| CC(C)C(NC(=O)OCc1ccccc1)C(=O)NC(C=O)Cc1ccccc1 (stereo not given) | 103 |
| CNC(=C[N+](=O)[O-])NCCSCc1ccc(CN(C)C)o1.Cl [Ranitidine.HCl] | 95.3 |
| CCN(CC)CCNC(=O)c1ccc(N)cc1.Cl [Procainamide hydrochloride] | 88.6 |
| Cc1ccc(F)cc1C(=O)Nc1ccc(C(=O)N2Cc3cccn3Cc3ccccc32)c(Cl)c1 | 93.2 |
| CC(C(=O)O)c1ccc2c(c1)Cc1cccnc1O2 (stereo not given) [Pranoprofen] | 103 |
| CN1CCCCC1CCN1c2ccccc2Sc2ccc(S(C)=O)cc21.O=S(=O)(O)c1ccccc1 (stereo not given) [Mesoridazine besylate] | 92.4 |
| O.O=P(O)(O)C(O)(Cn1ccnc1)P(=O)(O)O | 94.5 |
| Nc1ccc(-c2cccc3c(=O)cc(N4CCOCC4)oc23)cc1 | 82.5 |
| COC(=O)C(=C1OC(=O)C(c2ccccc2)=C1O)c1ccccc1 [Vulpinic acid] | 89.4 |
| O=C(O)[C@H]1C[C@H](C(=O)O)N1 (relative stereo) [trans-Azetidine-2,4-dicarboxylic acid] | 91.5 |
| CS(=O)(=O)O.Cc1ccc(N(CC2=NCCN2)c2cccc(O)c2)cc1 [Phentolamine mesylate] | 97.7 |
| CC[n+]1c(C=CN(C)c2ccccc2)n(-c2ccccc2)c2ccc(-c3nc4ccccc4s3)cc21.[I-] [Akt Inhibitor IV] | 148 (active) |
| Cl.Cl.Nc1nccc(-c2c(-c3ccc(F)cc3)ncn2C2CCCCC2)n1 | 79.8 |
| Oc1ccc(Cn2cc[nH]c2=S)cc1 [1-(4-Hydroxybenzyl)imidazole-2-thiol] | 95.7 |
| CCCCCCCNC1CCCC1CCCCCCC(=O)O (racemic) | 88.5 |
| NC(N)=NCCCCN=C(N)N.O=S(=O)(O)O [Arcaine sulfate] | 89 |
| O=c1nc[nH]c2c1ncn2C1CCC(CO)O1 (stereo not given) [Didanosine] | 95.7 |
